In the library only some 4.2% were active in any assay of this set; here they are far more common.
TRPV1 potentiator: enhances activation of the human vanilloid receptor TRPV1; TRPV1-expressing cells, Fluo-8 calcium influx, capsaicin EC20 potentiation; potentiation, % at 8.33 µM; Q8NER1; 320,000 tested, 0.02% active; in the data active = potentiation above about 80%; also: 0% is about no effect
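Cells expressing TRPV1 were dye-loaded with Fluo-8 and read kinetically: 10 s baseline, 3 min after compound (agonist portion), then 2 min after EC20 capsaicin (allosteric enhancer portion). Calcium-bound dye fluorescence at 480/520 nm.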
D1 antagonist: blocks dopamine activation of the human D1 receptor. P21728. HEK293 TREx D1 cells, calcium flux, dopamine EC80; active compounds read low. activity change, negative = inhibition, % at 10 µM. 360,000 tested, 3.2% active. AID 504652; in the data active = activity change below about -30%; also: % is scaled to controls: 0 for no effect and ±100 for the full control effect
Target sequence (P21728 whole entry, looked up): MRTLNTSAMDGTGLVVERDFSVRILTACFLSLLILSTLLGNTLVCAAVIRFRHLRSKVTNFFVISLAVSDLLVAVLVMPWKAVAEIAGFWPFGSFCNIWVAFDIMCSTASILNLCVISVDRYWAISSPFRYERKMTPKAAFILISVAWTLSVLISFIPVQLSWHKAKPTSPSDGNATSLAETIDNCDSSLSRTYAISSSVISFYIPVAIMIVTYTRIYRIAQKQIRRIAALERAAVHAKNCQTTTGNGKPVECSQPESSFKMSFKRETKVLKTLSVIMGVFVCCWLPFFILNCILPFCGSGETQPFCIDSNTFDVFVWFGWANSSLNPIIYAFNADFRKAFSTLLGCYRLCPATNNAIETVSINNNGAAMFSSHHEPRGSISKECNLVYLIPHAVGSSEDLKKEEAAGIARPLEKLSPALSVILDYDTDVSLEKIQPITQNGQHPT
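Using tetracycline-induced force-coupled D1 Hek293 cells and a calcium dye, signals were followed for 180 s after compound, then for 180 s after EC80 dopamine, to detect inhibitors.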
D1 ag: activates the human D1 dopamine receptor; P21728; HEK293 T-REx D1 cells, calcium flux, agonist mode; activation, % at 2 µM; 360,000 tested, 1% active; AID 504660; in the data active = activation above about 30%; also: 0% is about no effect
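Tetracycline-induced HEK293 TREx D1 cells, force-coupled to calcium signalling, were dye-loaded with a no-wash calcium kit. Compound was pin-added after a 10 s baseline. Fluorescence was read kinetically at 1 cycle/s for 180 s, with calcium rises flagged as agonism.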
D1 potentiator: enhances dopamine response at the human D1 receptor; P21728; HEK293 TREx D1 cells, calcium flux, dopamine EC20 potentiation; 360,000 tested, 0.036% active; potentiation, % at 10 µM; in the data active = potentiation above about 30%; also: 0% is about no effect
TRPV1 agonist: agonists of human vanilloid receptor 1 (TRPV1) | TRPV1-expressing cells, Fluo-8 calcium influx, agonist mode | Q8NER1 | activation, % at 8.33 µM | 320,000 tested, 0.19% active; in the data active = activation above about 80%; also: 0% is about no effect
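Cells expressing TRPV1 were dye-loaded with Fluo-8 and read kinetically: 10 s baseline, 3 min after compound (agonist portion), then 2 min after EC20 capsaicin (allosteric enhancer portion). Calcium-bound dye fluorescence at 480/520 nm.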
* hit, by the source's call; ! = not confirmed by another sample.

`CCC(Oc1ccccc1)C(=O)Nc1nnc(S(=O)(=O)N(CC)CC)s1` (stereo unspecified) gave D1 antagonist 4.4, D1 ag -0.5 and D1 potentiator -5.3.
Screening CCc1ccc(-n2nc(CO)c(C(=O)NCc3ccccc3Cl)n2)cc1 returned D1 antagonist 13.2, D1 ag 3.3 and D1 potentiator 1.8.
Cc1nn(CC(=O)NCc2ccccc2Br)c(=O)c2cc3occc3n12 was read as D1 antagonist -13.7, D1 ag -0.9 and D1 potentiator -2.8.
Cc1ccc(S(=O)(=O)c2cn(Cc3cccc(F)c3)c3cc(N4CCCC4)c(F)cc3c2=O)cc1 was read as D1 antagonist 1.8, D1 ag 3.1 and D1 potentiator -1.1.
For Cc1ccc(-c2cc(C(F)(F)F)n3ncc(C(=O)O)c3n2)cc1 the results were TRPV1 potentiator -5.0, D1 antagonist -0.9, D1 ag 0.8, D1 potentiator -3.7 and TRPV1 agonist 1.8.
CCc1cc(Br)ccc1N1C(=O)C2CC=CCC2C1=O (stereo unspecified) was read as TRPV1 potentiator 15.4, D1 antagonist -40.6*, D1 ag 8.0, D1 potentiator -8.8 and TRPV1 agonist 2.6.
CNC(=S)N1CCN(c2ccccc2OC)CC1 was read as TRPV1 potentiator 5.0, D1 antagonist -46.4*, D1 ag -0.4, D1 potentiator -4.8 and TRPV1 agonist -4.9.
Screening COc1cccc(CNC(=O)N2CCc3c(sc4c3CCCC4)C2c2ccc(F)cc2)c1 (stereo unspecified) returned D1 antagonist 5.3, D1 ag 4.7 and D1 potentiator -0.1.
For Cc1ccc(OCc2nnc(SCC(=O)N3c4ccccc4Sc4ccc(Cl)cc43)o2)cc1 the results were TRPV1 potentiator 5.5, D1 antagonist -32.2*, D1 ag 0.7, D1 potentiator 2.2 and TRPV1 agonist -1.5.
CCCC(=O)Nc1ccc(C(=O)NCc2ccccc2Cl)cc1 was read as TRPV1 potentiator 15.8, D1 antagonist -0.9, D1 ag 0.3, D1 potentiator -6.7 and TRPV1 agonist 7.0.
`Cc1ccc(C(c2sc3nc(-c4ccco4)nn3c2O)N2CCN(Cc3ccccc3)CC2)cc1` (stereo unspecified) gave D1 ag 8.4 and D1 potentiator -2.6.
For COc1ccc(CCN2CCC(Nc3nc4ccccc4n3Cc3ccc(F)cc3)CC2)cc1 the results were TRPV1 potentiator 7.7, D1 antagonist -21.4, D1 ag 112.2*, D1 potentiator 6.7 and TRPV1 agonist 4.2.
`COc1ccc(-c2nc3c(c(SCC(=O)N4CCCCC4)n2)Cc2c(CO)cnc(C)c2O3)cc1` gave D1 antagonist 3.7, D1 ag 1.6 and D1 potentiator -5.8.
`COc1ccc(CCNc2ncnc3c2oc2ccccc23)cc1OC` gave TRPV1 potentiator 5.4, D1 antagonist -69.1*, D1 ag 13.4, D1 potentiator -14.6 and TRPV1 agonist -0.8.
Screening O=[N+]([O-])/C=C\c1ccc(N2CCCC2)c(F)c1 returned TRPV1 potentiator -3.2, D1 antagonist 18.4, D1 ag 126.7*, D1 potentiator -12.2 and TRPV1 agonist 22.4.
CN(C)c1ccc(NC(=O)CN2CCC(O)(c3ccccc3)CC2)cc1 was read as TRPV1 potentiator 8.1, D1 antagonist -4.6, D1 ag 1.8, D1 potentiator -4.7 and TRPV1 agonist -0.9.
For Oc1ccc(Nc2nc(-c3ccc(Cl)cc3)nc3ccccc23)cc1 the results were TRPV1 potentiator -18.1, D1 antagonist -33.5*, D1 ag 4.1, D1 potentiator -5.3 and TRPV1 agonist inconclusive.
For COc1ccc(NC2CCCN(C(=O)c3cc(C)nc4cc(F)ccc34)C2)cc1 (stereo unspecified) the results were TRPV1 potentiator -1.1, D1 antagonist -2.8, D1 ag -0.2, D1 potentiator -1.4 and TRPV1 agonist inconclusive.
For O=C(NNC(=O)c1cc(-c2ccc(Cl)cc2Cl)nc2ccccc12)Nc1ccccc1 the results were TRPV1 potentiator 18.9, D1 antagonist -26.0, D1 ag 4.0, D1 potentiator -9.3 and TRPV1 agonist 16.3.
O=C1Cc2cc(S(=O)(=O)N3CCN(c4ccccc4)CC3)ccc2N1 was read as TRPV1 potentiator -4.9, D1 antagonist -7.2, D1 ag 0.9, D1 potentiator -4.7 and TRPV1 agonist 3.5.
N#CN=C(c1ccccc1)c1ccccc1 was read as TRPV1 potentiator 10.3, D1 antagonist 15.0, D1 ag 1.3, D1 potentiator -3.2 and TRPV1 agonist 2.2.
CC(C)c1ccc(S(=O)(=O)N2CCN(CC(=O)Nc3ccc4c(c3)OCO4)CC2)cc1 was read as TRPV1 potentiator -1.2, D1 antagonist -30.4*, D1 ag 5.5, D1 potentiator -5.7 and TRPV1 agonist 0.5.
CC(C)Cc1nn2c(=O)cc(COC(=O)c3cccc(NC(=O)CCc4ccccc4)c3)nc2s1 was read as D1 antagonist 0.4, D1 ag 3.7 and D1 potentiator -0.4.
Screening CSc1ccc(CNC(=O)C2CCN(c3nnc(-n4cccc4CNc4ccc(C)cc4)s3)CC2)cc1 returned D1 antagonist 5.7, D1 ag -1.6 and D1 potentiator -5.1.
`Cc1cc(C)cc(NC(=O)C2CCN(S(=O)(=O)c3ccc4c(c3)oc(=O)n4C)CC2)c1` gave D1 antagonist -33.8*, D1 ag -0.9 and D1 potentiator -1.1.
`O=S(=O)(c1ccc2c(c1)OCCO2)N1CCN(S(=O)(=O)c2ccccc2Cl)CC1` gave D1 antagonist -12.5, D1 ag 3.4 and D1 potentiator -3.4.
`O=C(OCCOc1cccc(Cl)c1)C1CCN(S(=O)(=O)c2ccccc2)CC1` gave TRPV1 potentiator 14.8, D1 antagonist -22.2, D1 ag 30.1*, D1 potentiator -1.4 and TRPV1 agonist 5.4.
`C#CCOCCOCCOCCNc1nc(N2CCN(C(=O)CCCCCCCCCCNC(=O)[C@H](CCCCN)n3cc(CCCC(=O)O)nn3)CC2)nc(N2CCN(C(=O)CCCCCCCCCCNC(=O)[C@@H]([C@H](C)O)n3cc(C)nn3)CC2)n1` gave TRPV1 potentiator 9.5, D1 antagonist 6.1, D1 ag 44.0*, D1 potentiator 5.9 and TRPV1 agonist 0.0.
`NC(=O)C1CCN(C(=O)CCSCc2ccc(Cl)c(Cl)c2)CC1` gave TRPV1 potentiator 14.4, D1 antagonist 6.2, D1 ag 2.5, D1 potentiator 0.5 and TRPV1 agonist 88.0*.
`O=C1CC(c2ccccc2)CC(O)=C1C=NC1CCCCC1` (stereo unspecified) gave TRPV1 potentiator -10.8, D1 antagonist -3.2, D1 ag 2.1, D1 potentiator -2.7 and TRPV1 agonist 12.3.
Screening O=C(O)CCc1ccc(-c2cccs2)n1CC(=O)Nc1ccccc1C(F)(F)F returned TRPV1 potentiator 14.5, D1 antagonist -38.8*!, D1 ag 2.4, D1 potentiator -2.8 and TRPV1 agonist -0.1.
For CC(CN(C)C)CN1c2ccccc2Sc2ccccc21 (stereo unspecified) the results were TRPV1 potentiator 0.4, D1 antagonist -89.5*, D1 ag 38.3*, D1 potentiator -1.1 and TRPV1 agonist -0.1.

Screens deposited in PubChem BioAssay by National Center for Advancing Translational Sciences (NCATS).
